From PubChem BioAssay (NCATS) come the findings set out here.

Inconclusive results are not listed. A call without a number means that no potency is given here. The source made the active and inactive calls. Calls follow the shape of the full dose curve.

The nature of experiment [1]: Cytotoxicity counterscreen for inhibitors of SARS-CoV-2 cell entry (AID 1645845). Also: nearly all actives have a fitted effect of over 50% in size. The procedure, abridged: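 ATP-content luminescence (ATPLite 1step, 15 min RT) read after 48 h compound exposure of Expi293F cells stably expressing human ACE2; normalized to cells-only wells and media-only wells.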
For orientation: A counterscreen serves to expose hits that act by an unwanted route or on another target.

A short description of experiment [2]: Primary qHTS to identify inhibitors of SARS-CoV-2 cell entry (AID 1645846). Also: nearly all actives have a fitted effect of over 45% in size. The following applies: activity change, negative = inhibition: at 57.1 µM (top of the series) unless noted. The essentials: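 HEK293-ACE2 (Expi293F, stable hACE2), 1500 cells/well, o/n 37C; cpd 23 nL pin, 1 h; MLV-PP w/ SARS-CoV-2-S (Wuhan-Hu-1, Δ19 C-term); 48 h 37C; Bright-Glo luminescence; normalized vs S-PP and bald PP.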
(Quantitative high-throughput screening tests each substance at several concentrations.)

As to `CCOc1ccccc1C(N)=O`, the Potency entry in experiment [1] and in experiment [2] was “inactive” each time.

For `CN1CCCN=C1/C=C/c1cccs1`, the Potency entry in experiment [1] is “inactive”. The activity change, negative = inhibition in experiment [2] was -29.2%.

Regarding `O=C(O)COC(=O)Cc1ccccc1Nc1c(Cl)cccc1Cl`, the Potency entry in experiment [1] and in experiment [2] was “inactive” in each case.
